Screens from PubChem BioAssay.
Hits are enriched below; roughly 19% of the tested compounds scored in any of these assays.
KB-3-1 cytotox: kills parental KB-3-1 adenocarcinoma cells; KB-3-1 viability, CellTiter-Glo ATP luminescence, 72 h; Potency, µM (doses to about 46.1 µM), actives largely listed as cytotoxic; hit rate 1.4% among 400,000; further: nearly all actives have a fitted effect of over 60% in size
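Parental KB-3-1 viability, qHTS format: 72 h compound exposure, 37 °C; CellTiter-Glo; media-only wells and DMSO plates as controls; concentration-effect fits on corrected data.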
HT1080NT lethal: kills 2HG-producing HT-1080-NT fibrosarcoma cells; HT-1080-NT fibrosarcoma viability, CellTiter-Glo ATP luminescence, 48 h; Potency, µM (series often up to 46.1 µM), for inactives: top-dose activity, negative = less viability, actives largely listed as cytotoxic; hit rate 1.6% among 360,000; AID 686970;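 further: NT is the 2HG producing partner of a matched IDH1 knockdown line; 0% = DMSO-treated cells and -100% = media-only wells without cells; nearly all actives have a fitted effect of over 55% in size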
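Compounds were tested in concentration-response format on HT-1080-NT cells for 48 hours at 37 degrees C. Cell viability came from CellTiter-Glo luminescence; curves were classified by r2, response magnitude and activity.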
KB-V1 MDR tox: KB-V1 MDR subline cytotoxicity | Potency, µM (top dose mostly 46.1 µM), most hits filed as cytotoxic | hit rate 3.4% among 400,000 | KB-V1 MDR cells viability, CellTiter-Glo, 72 h | AID 1347076; further: nearly all actives have a fitted effect of over 60% in size
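Potencies derive from concentration-effect curves fitted to normalized luminescence (CellTiter-Glo) of KB-V1 cells treated for 72 h at 37 degrees C in phenol-red-free DMEM containing 10% FBS.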
HT1080 IDH1KD tx: toxicity to HT-1080 IDH1 knockdown cells (counter line). hit rate 2% among 360,000. HT-1080 IDH1 knockdown viability, ATP luminescence, 48 h. AID 686971. Potency, µM (series often up to 46.1 µM), for the others: at the highest dose activity, negative = toxicity, usual class: cytotoxic;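 further: 0% = DMSO wells and -100% = cell-free medium wells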
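CellTiter-Glo luminescence after 48 h compound exposure at 37 degrees C of IDH1-knockdown HT-1080 cells in 5% FBS RPMI. %Activity scaled between DMSO wells and cell-free media wells, with curves fitted and assigned curve classes.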
TDP1 cell CPT: growth inhibition of DT40 Tdp1-/-;hTDP1 cells with camptothecin (screen for TDP1 inhibitors); Potency, µM (highest dose often 46.2 µM), for the others: top-dose activity change, negative = growth inhibition, most hits filed as inhibitors; chicken DT40 Tdp1-/-;hTDP1 cells + 20 nM CPT, ATP luminescence, 48 h; hit rate 12% among 420,000; further: nearly all actives have a fitted effect of over 55% in size
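Chicken DT40 Tdp1-/- cells stably complemented with human TDP1 were seeded at 400 cells/well in medium containing 20 nM camptothecin, exposed to pin-transferred compounds, and grown at 37 °C for at least 48 hr. Viability was read as ATP luminescence.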
TDP1 cell noCPT: qHTS for Inhibitors of human tyrosyl-DNA phosphodiesterase 1 (TDP1): qHTS in cells in absence of CPT | DT40 Tdp1-/- hTDP1 cells, no CPT, ATP luminescence, 48 h | hit rate 15% among 420,000 | Potency, µM (series often up to 46.2 µM), inactives show at the top dose activity change, negative = growth inhibition, most hits filed as inhibitors | AID 686978, 2013; further: nearly all actives have a fitted effect of over 55% in size
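Seeded 400 DT40-hTDP1 cells/well (vehicle DMSO, no 20 nM CPT); pinned compounds; ≥48 hr at 37 °C; CellTiter-Glo luminescence as viability measure.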
Numbers without * were called inactive; i = inactive; ? = inconclusive; / = no result shown; ! = not active in a repeat; [ ] = another dose, or the depositor's remark. The call rests on the fitted dose curve; in most records, active means well fitted curve in the direction sought with a large enough effect; inconclusive means small, poorly fitted or top-dose-only effect, or another doubt; inactive means no such curve, though single readings can be large; an effect the other way counts as inactive or inconclusive. Unless noted, on the % scale 0 is the no-effect control and ±100 the full control effect; potency means the concentration at half of the fitted maximal effect.

SMILES	KB-3-1 cytotox	HT1080NT lethal	KB-V1 MDR tox	HT1080 IDH1KD tx	TDP1 cell CPT	TDP1 cell noCPT
CC(O)(CS(=O)(=O)c1cccc(C(F)(F)F)c1)C(=O)Nc1cccc(C(F)(F)F)c1 (stereo unspecified)	i	5%[9.24 µM]	i	?	?	?
CCCCC[C@H]1CCCCC[C@@H](O)C[C@H](O)[C@H](O)/C=C/C(=O)O1	?	-2%	?	-27%	?	?
COc1ccc2c(c1O)-c1cc(O)cc3c1[C@@H](C2)N(C)CC3	/	/	/	/	11%	-11%
COc1ccc(N2C(=O)NC(=O)/C(=C\c3cn(C)c4ccccc34)C2=O)cc1	i	-8%	i	-6%	1%	-26%
Cc1ccc(Cn2ccccc2=N)cc1	i	13%	i	9%	-8%	-23%
Cc1ccc(C2CC3CCC(C2)N3Cc2ccccc2F)cc1 (stereo unspecified)	?	?	?	15µM*	?	?
Cc1ccc(-c2c(C)n3c4c(=O)n(C)c(=O)n(C)c4nc3n2CCO)cc1	2.1µM*	/	i	/	0.26µM*	0.18µM*
COC(=O)C1=C(c2ccc(S(C)(=O)=O)cc2)C[C@@H]2CC[C@H]1N2C(=O)NCC1CC1	i	8%	i	-3%	-11%	/
O=C1NC(=S)NC(=O)C1Cc1ccccc1	i	3%	i	0%	0%	-8%
O=C(c1cccs1)N1CCC(C(=O)O)(c2ccccc2)CC1	i	5%	i	8%	-17%	-13%
Cn1cccc1/C=C1\C(=O)NC(=O)N(CCC2=CCCCC2)C1=O	i	1%	i	-5%	16µM*	13µM*
CN(Cc1cccc(-c2cccnc2)c1)C(=O)Oc1ccc([N+](=O)[O-])cc1	i	?	?	?	18µM*	?
C[C@@H]1CN([C@@H](C)CO)C(=O)CCCn2nncc2CO[C@@H]1CN(C)C(=O)Oc1ccc2ccccc2c1	i	5%	i	7%	-28%	?
CCN(CC)CCO	i	9%	i	7%	-1%	6%
CN/C=C(/Cl)P(=O)(OC(C)C)OC(C)C	i	9%	i	14%	7%	13%
CCN(CC)P(=O)(NC(=O)c1cccn1C)N(CC)CC	?	-5%	i	22%	-6%	-9%
Cc1cc(NC(=O)c2cccn(Cc3cccc([N+](=O)[O-])c3)c2=O)no1	i	/	i	/	-14%	-12%
N#CC(C#N)=NNc1ccc([N+](=O)[O-])cc1	i	21µM*	i	16µM*	21µM*	23µM*
COc1cc2c(c(OC)c1OC)-c1ccc(C(=O)O)cc1[C@@H](NC(C)=O)CC2	i	/	i	/	/	/
Cc1c(C=O)c2ccccc2n1Cc1ccccc1F	?	-19%	?	-4%	7%	-17%
C=C1[C@@H](O)C2C=CC[C@H](C)C(=O)[C@@](C)(O)C=C[C@@H](OC(C)=O)[C@@]23C(=O)N[C@H](Cc2ccccc2)[C@@H]3[C@@H]1C (stereo partly specified)	/	/	/	/	0.27µM*	0.24µM*
Cc1ccc2c(c1)cc(C(=O)Nc1ccccc1C)n2C	/	/	/	/	?	1.2µM*
CC(C)[N+](C)(CCC(C(N)=O)(c1ccccc1)c1ccccc1)C(C)C	i	18%	i	3%	7.3µM*!	9.2µM*!
CCS(=O)(=O)N1Cc2cc(C(=O)N(C)C)nc(-c3cccc(-c4ccc(F)cc4)c3)c2[C@H]1CCO	i	-2%	i	23µM*	-7%	-14%
CCS(=O)(=O)N1Cc2cc(C(=O)N(C)C)nc(-c3cccc(-c4ccc(F)cc4)c3)c2[C@@H]1CCO	i	1%	i	-1%	1%	-25%
SMILES	KB-3-1 cytotox	HT1080NT lethal	KB-V1 MDR tox	HT1080 IDH1KD tx	TDP1 cell CPT	TDP1 cell noCPT
Cc1ccc2oc(=O)c(-c3nc4ccc(C)cc4[nH]3)cc2c1	i	/	i	/	?	-29%
CC(O)C1C=CC=CC(=O)OC2CC3OC4C5OC5(C)CCC4(COC(=O)C4OC4(C)C(O)CO1)C2(C)C31CO1 (stereo unspecified)	0.21µM*	?	10µM*	/	0.052µM*	0.052µM*
Oc1cc2c(cc1O)[C@H]1c3ccccc3CN[C@@H]1CC2	i	/	?	/	14µM*	13µM*
CC(C)(C)C(=O)OC1=CN(Cc2ccccc2)S(=O)(=O)c2ccccc21	i	/	i	/	-22%	?
OC(CNCCc1c[nH]c2ccccc12)c1ccccc1 (stereo unspecified)	i	-12%	i	-10%	-12%	-14%
O=C(Nc1ccc2ccccc2c1)c1nn(C23CC4CC(CC(C4)C2)C3)cc1Br	i	-8%	i	-15%	18µM*	21µM*
N#Cc1cc2c(nc1SCC(=O)Nc1ccc(Cl)cc1)C1CCN2CC1	?	?	2.9µM*	?	?	?
CCC(=NCc1cc(OC)cc(OC)c1)c1c(O)n(C)c(=O)n(C)c1=O	?	9%	7.3µM*	1%	10µM*	8.9µM*
N#Cc1ccc(Cn2cc(C=O)c3ccccc32)cc1	i	-4%	i	-4%	-14%	-5%
COC(=O)C1=C(c2c(C)noc2C)C[C@@H]2CC[C@H]1N2C(=O)NCc1ccco1	i	-4%	i	1%	1%	-2%
COc1ccccc1-n1c(Cc2ccccc2)nc2ccccc2c1=O	i	-1%	?	-10%	2%	-30%
C[C@@H]1CN([C@@H](C)CO)C(=O)c2c(c3ccccc3n2C)-c2ccccc2CO[C@H]1CN(C)C(=O)[C@H](C)c1ccccc1	?	?	?	?	16µM*	18µM*
C=CCN1CC[C@]23CCCC[C@H]2[C@H]1Cc1ccc(O)cc13	/	/	/	/	2%	?
c1ccc(-c2nnc(C3CC(c4cccnc4)=NO3)o2)cc1 (stereo unspecified)	i	8%	?	13%	6%	-1%
CN(C(=O)COC(=O)c1cn(C)c2ccccc12)C1CCCCC1	i	8%[9.24 µM]	i	4%	-24%	-4%
O=C(NCc1ccc(C(=O)N2CCC3(CC2)OCCO3)cc1)c1ccc2c(c1)OCO2	i	8%	i	3%	-15%	-24%
CCC(C)n1c(O)c(C(c2ccccn2)c2c(O)n(C(C)CC)c(=S)[nH]c2=O)c(=O)[nH]c1=S (stereo unspecified)	i	3%	i	17%	7%	0%
Cc1ccc(Cl)cc1N1CCN(C(=O)c2cn(CC(C)C)c(=O)c3c2c2ccccc2n3C)CC1	i	/	i	/	6.5µM*	4.6µM*
C/C1=C\[C@@H](C)C/C=C/[C@H]2[C@@H]3O[C@]3(C)[C@@H](C)[C@H]3[C@H](Cc4c[nH]c5ccccc45)NC(=O)[C@]32C(=O)/C=C/C(=O)[C@@H]1O	i	-22%	i	?	0.15µM*	0.15µM*
Cc1cccc(C)c1-n1nnnc1C(CCc1ccccc1)N1CCC(n2c(=O)[nH]c3ccccc32)CC1 (stereo unspecified)	?	13%	?	15%	5.8µM*	5.8µM*
C[C@]12CC[C@H](O)C[C@H]1CC[C@@H]1[C@@H]2CC[C@]2(C)C(=O)CC[C@@H]12	i	3%	i	0%	-15%	?
CC(=O)OC1CC[C@@]2(C)C3CC(=O)[C@]4(C)C(C(C)=O)=CCC4C3CC[C@H]2C1 (stereo partly specified)	/	/	/	/	-4%	?
